Sm TGR block – S. mansoni TGR enzyme inhibition. Q962Y6. purified TGR, DTNB reduction, TNB absorbance 405 nm. Potency, µM (titrated, usually from 114 µM), for inactives: at the highest dose activity change, negative = inhibition, usual class: inhibitors. hit rate 3% among 360,000. AID 485364; also: potency is read from the fitted curve at half-maximal effect; % is scaled to controls: 0 for no effect and ±100 for the full control effect; nearly all actives have a fitted effect of over 60% in size
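First, TGR (20 nM dispensed) and NADPH were mixed with compound. Second, a 15 min room-temperature incubation followed. Third, further NADPH and then DTNB were added to start the reaction. Finally, TNB absorbance was monitored kinetically.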
HCMV inh – blocks human cytomegalovirus replication; HFF cells, HCMV-luciferase reporter, 72 h; hits give low values; activity change, negative = inhibition, % at 57.5 µM; hit rate 4.5% among 410,000; AID 1259415; in the data active = activity change below about -60%; inconclusive = no clear call, values can overlap the other calls; inactive = above about -39%; also: % is scaled to controls: 0 for no effect and ±100 for the full control effect
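Screen run at 2 compound doses on HFFs infected with reporter HCMV, MOI 1 PFU/cell. Luciferase activity from cell lysates at 72 h post infection gave inhibition relative to buffer-only and Salinomycin wells.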
SARS PLpro yeast-1 – inhibitors of SARS-CoV papain-like protease in yeast; S. cerevisiae expressing SARS-CoV PLpro, growth rescue; Potency, µM (top dose mostly 32.9 µM), without a hit: at the top dose activity, positive = growth rescue, usual class: activators; hit rate 0.19% among 330,000; calls by dose curve; also: potency is read from the fitted curve at half-maximal effect; 0% is about no effect; nearly all actives have a fitted effect of over 55% in size
Pf growth 48h – inhibits P. falciparum growth in the first generation, 48 h; P. falciparum luciferase growth in erythrocytes, 48 h; Potency, µM (series often up to 28.7 µM), for the others: at the top dose activity change, negative = inhibition, most hits filed as inhibitors; hit rate 5.9% among 310,000; also: potency is read from the fitted curve at half-maximal effect; % is scaled to controls: 0 for no effect and ±100 for the full control effect
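Cell-based growth assay: transgenic P. falciparum expressing firefly luciferase, cultured in red cells within RPMI 1640 containing 0.5% w/v Albumax, 24 mM bicarbonate and gentamycin. A drop in luciferase activity indicates inhibition.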
Pf growth 96h – P. falciparum growth inhibition at 96 hour, primary screen for plastid delayed-death inhibitors. hit rate 6.9% among 320,000. AID 504834. Potency, µM (doses to about 28.7 µM), inactives show at the highest dose activity change, negative = inhibition, usual class: inhibitors. P. falciparum luciferase reporter growth, 96 h; also: potency is read from the fitted curve at half-maximal effect; % is scaled to controls: 0 for no effect and ±100 for the full control effect
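Parasite growth measured via integrated firefly luciferase reporter in P. falciparum. Infected erythrocytes at 2% hematocrit, 0.05% parasitemia final were treated 96 hours at 37 C under 5% CO2, and luminescence was read.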
HCV inh – blocks hepatitis C virus; Huh7.5.1 HCVcc-Cre infection, luciferase reporter, 44 h; Potency, µM (titrated, usually from 41.8 µM), for inactives: at the highest dose activity change, negative = inhibition, most hits filed as inhibitors; hit rate 3.4% among 340,000; AID 651820; also: potency is read from the fitted curve at half-maximal effect; % is scaled to controls: 0 for no effect and ±100 for the full control effect
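Luciferase read-out (15 sec integration) after a 15 min room-temperature substrate step quantifies HCVcc-Cre infection. Cells, 1,000 per well, had compound added 4 h post-plating, then virus at ~0.5 moi, and were cultured 44 h.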
SARS PLpro yeast-2 – Inhibits SARS-CoV PLP in yeast, hit validation | hit rate 19% among 1,000 | yeast expressing SARS-CoV PLpro, growth phenotype rescue | calls only | shares compounds with SARS PLpro yeast-1; call rule not given here
* marks the source's active call; other numbers are inactive results; i = inactive; ? = inconclusive; . = not tested or not shown; + = active, no number; [ ] = remark or other dose. Most compounds without a hit are left out; they make up all but 15% or so of the library. Unless noted, calls follow the shape of the dose curve; as a rule, active = well fitted curve in the direction sought with a large enough effect; inconclusive = small, poorly fitted or top-dose-only effect, or another doubt; inactive = no such curve, though single readings can be large; an effect the other way counts as inactive or inconclusive.

SMILES | Sm TGR block | HCMV inh | SARS PLpro yeast-1 | Pf growth 48h | Pf growth 96h | HCV inh | SARS PLpro yeast-2
CCOC(=O)N1CCN(C(=O)CSc2nc3c([nH]c4ccccc43)c(=O)n2CC)CC1 | 1.9% | 57.2 | . | ? | 7.2% | 3.3% | .
Cc1c(N/N=C(\C#N)C(=O)c2ccccc2)c(=O)n(-c2ccccc2)n1C | -17.8% | -79.1* | ? | 1.65µM* | ? | 10µM* | i
COc1ccccc1C1C=C(c2ccccc2)Nc2nnnn21 (configuration not stated) | -9.6% | ? | 2.9% | 24.2% | -19.4% | -9.4% | .
CCOC(=O)C1=C(C)NC(=S)NC1c1ccc(OCC(=O)N2CCCCCC2)c(OC)c1 (configuration not stated) | -7.6% | 2.3 | -1.9% | 0.0% | ? | -2.7% | .
Cc1cc(C)n(CC(=O)NNC(=O)CCCOc2ccc(Cl)c(C)c2)n1 | -20.2% | 4.5 | ? | -3.9% | 42.6% | 4.4% | .
N#Cc1ccccc1NC(=O)C(=O)NCC(c1ccc2c(c1)OCO2)N1CCOCC1 (configuration not stated) | 6.3% | 16.6 | . | . | . | . | .
CCOc1ccc(NC(=O)c2ccco2)cc1 | -9.1% | 16.0 | -13.8% | -58.6% | . | 9.2% | .
CCc1nnc(NC(=O)CN2C(=O)/C(=C/c3cc(OC)c(OC)c(OC)c3)SC2=S)s1 | 1.2% | 2.5 | 5.5% | -2.0% | 31.5% | 20.8% | .
Cc1cc(C)c2c(=O)cc(C(=O)Nc3ccc(C)c(Cl)c3)oc2c1 | -2.5% | -10.7 | . | . | . | . | .
COc1cccc(C2/C(=C(\O)c3ccc4c(c3)OCCO4)C(=O)C(=O)N2Cc2cccnc2)c1 (configuration not stated) | -1.3% | 9.2 | ? | 4.1% | 2.5% | 8.2% | i
CC(C)CC(=O)Nc1ccc(C(=O)Cn2nc(C(=O)O)c3ccccc3c2=O)cc1 | 2.6% | 15.1 | 12.6µM* | . | 6.9% | 18.7% | i
COc1cccc(/C=N/NC(=O)C(=O)N/N=C/c2cccc(OC)c2O)c1O | 8.8% | -28.1 | ? | 0.0% | 0.1% | -13.7% | +
COc1ccc(CNC(=O)COc2ccc(S(=O)(=O)N3CCOCC3)cc2C)cc1 | -4.4% | -29.3 | -2.0% | -0.2% | ? | -24.2% | .
O=C(c1cccc(Cl)c1)N1c2nc(-c3ccco3)nn2C2(CCCCC2)[C@@H]2CCCC[C@@H]21 | -25.2% | -27.5 | . | . | . | . | .
O=C(CNC(=O)c1cccc(Br)c1)N/N=C/c1cc(Br)cc(Br)c1O | -17.8% | -2.6 | 3.55µM* | 4.4% | -9.8% | ? | +
COc1cc(CNC2CCCCCCC2)cc(Cl)c1OC | -9.0% | -13.9 | 1.4% | ? | ? | -7.4% | .
COc1ccc2nc(SCC(=O)N3CC(=O)Nc4ccccc43)c(C#N)cc2c1 | -13.0% | -99.6* | ? | . | ? | ? | i
O=C(O)c1ccccc1C(=O)Nc1ccc(Nc2ccccc2)cc1 | . | -5.3 | . | . | . | . | .
O=C(Nc1ccc(Br)cc1)c1cc(S(=O)(=O)N2CCc3ccccc32)ccc1F | -0.7% | -18.3 | . | . | . | . | .
COc1ccc(N(CN2C(=O)c3ccccc3C2=O)C(=O)COc2ccc(Cl)cc2Cl)cc1 | -1.0% | -27.3 | 12.6µM* | 7.2% | 15.0% | -10.5% | i
COc1cc(NC(=O)COc2ccc([N+](=O)[O-])cc2)ccc1NC(=O)c1ccco1 | . | 33.7 | . | . | . | . | .
O=C(Nc1ccccn1)c1ccc(S(=O)(=O)N2CCCC2)cc1 | -26.6% | 16.8 | -0.8% | 33.5% | 33.0% | -2.9% | .
CNC(=O)NC1CCCc2ccccc21 (configuration not stated) | 1.3% | 19.8 | ? | 22.0% | 18.6% | 13.6% | i
CCOC(=O)N1CCN(C(=O)CCS(=O)(=O)c2cc3c(cc2Cl)NC(=O)CO3)CC1 | -1.7% | 9.6 | ? | -4.2% | 19.4% | 14.1% | i
COc1ccccc1OCc1nnc(SCC(=O)NCc2ccco2)n1-c1ccccc1 | -17.7% | 29.2 | 26.2% | -17.4% | 5.5% | 4.2% | .
SMILES | Sm TGR block | HCMV inh | SARS PLpro yeast-1 | Pf growth 48h | Pf growth 96h | HCV inh | SARS PLpro yeast-2
O=C(NCC(c1cccnc1)N1CCN(c2ccccc2F)CC1)C1CCCCC1 (configuration not stated) | 3.7% | ? | ? | . | 9.0% | -25.8% | i
Cc1cc(SC#N)cc(C)c1NC(=O)CCl | 14.1µM* | -83.2* | . | -11.4% | 58.5% | -0.3% | i
CC1CC(C)CN(CCCNC(=O)Cn2ncc3c(=O)oc4ccccc4c32)C1 (configuration not stated) | 1.3% | -8.5 | 0.3% | . | ? | 0.6% | .
C/C(CC(=O)NC1CCCCCC1)=N\NC(=O)c1cnccn1 | 3.9% | -16.5 | 3.55µM* | 7.8% | -14.2% | 31.9% | i
CCOC(=O)C1=CNS(=O)(=O)NC1CCc1ccccc1 (configuration not stated) | . | 4.2 | -3.4% | . | . | 1.1% | .
Cc1ccc(C(O)(C(=O)NNc2ccc3ccccc3n2)c2ccc(C)cc2)cc1 | ? | 69.1 | ? | ? | ? | ? | i
FC(F)(F)c1nc2ccccc2c2nc3ccccc3n12 | -9.3% | 8.6 | 1.7% | 19.2% | 2.3% | 14.3% | .
Cc1ccnc(NC(=O)CNC(=O)c2ccccc2Br)c1 | -0.7% | 23.0 | -0.6% | 46.0% | 52.7% | 2.9% | .
O=C(CN1C=NS(=O)(=O)c2ccc(C(F)(F)F)cc21)Nc1cccc(C(F)(F)F)c1 | -0.7% | -29.0 | . | . | . | . | .
CCOc1ccc2c(c1)-c1c(ssc1=S)C(C)(C)N2C | -17.8% | 7.4 | -14.8% | 23.9% | . | ? | .
Cc1cc(-c2ccc(Cl)cc2)n2nc(C)cc2n1 | 1.3% | 20.6 | -4.0% | -1.0% | 10.4µM* | ? | .
Cc1ccc(N=Nc2ccc(O)c3ncccc23)cc1 | 0.6% | -95.5* | 3.98µM* | 0.465µM* | ? | ? | i
COc1cccc(C(=O)COC(=O)C2CC3CCCC(C2)C3=O)c1 (configuration not stated) | -0.6% | -15.1 | -1.6% | -9.5% | 25.7% | 3.5% | .
Cc1ccc(OCC(=O)N/N=C\c2c(C)[nH]n(-c3ccccc3)c2=O)c([N+](=O)[O-])c1 | -6.2% | 22.9 | 5.62µM* | -27.0% | ? | ? | +
C/C(CC(=O)Nc1ccc(N(C)C)cc1)=N\NC(=O)Cc1csc(N)n1 | -4.4% | 13.0 | 17.8µM* | ? | 44.6% | 3.3% | i
COc1cccc(NC(=O)N(C)C[C@H]2OCc3ccccc3-c3c(n(C)c4ccccc34)C(=O)N([C@H](C)CO)C[C@H]2C)c1 | . | -22.1 | . | . | . | . | .
CCc1ccc(OCC(=O)NN2Cc3ccccc3C2=N)cc1 | 1.2% | 17.3 | 0.2% | 16.7% | ? | ? | .
